Targets include dAsCas12a S542R (Acidaminococcus sp., UniProt U2UMQ6 1-1307, S542R;D908A;E993A;D1235A); d-enCas12a (Acidaminococcus sp., UniProt U2UMQ6 1-1307, E174R;S542R;K548R;D908A;E993A;D1235A); d-enCas12a-Ultra (Acidaminococcus sp., UniProt U2UMQ6 1-1307, E174R;S542R;K548R;M537R;F870L;D908A;E993A;D1235A).
What all share (assay): Spec-seq (native PAGE EMSA with sequencing of bound and unbound); 25 mM Tris-HCl pH 7.4, 150 mM KCl, 5 mM MgCl2, 10% glycerol, 1 mM DTT, 40 ng/uL salmon sperm DNA; 400 nM Cas12a, 480 nM crRNA, 50 nM library, 37 C 1 h; native PAGE at room temperature; high values mean tight binding
What all share (conditions): protein: recombinant
In general terms: Mobility shift assays separate free from complexed probe on a gel.

Changes are numbered by the printed parent chain.
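Note: relative affinity from the bound to unbound sequence frequency ratio in Spec-seq.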

B1: GCAA (dsDNA)
DNA 1: GCTATCTAGTGCTCAGTACGCACTGGCAAAGGAAACTTCTGGCAGGACCAGGTCATGAGATCGGAAGAGCACACGTCTGAACTCCAGTCA
DNA 2: TGACTGGAGTTCAGACGTGTGCTCTTCCGATCTCATGACCTGGTCCTGCCAGAAGTTTCCTTTGCCAGTGCGTACTGAGCACTAGATAGC
RNA: AAUUUCUACUCUUGUAGAUAGGAAACUUCUGGCAGGACC
For the molecule B1, the figures for the binding signal with dAsCas12a S542R, with d-enCas12a and with d-enCas12a-Ultra were -8.78 lnKA, -5.83 lnKA and -3.42 lnKA, respectively.

B2: GGAA (dsDNA)
DNA 1: B1 DNA 1 with C27G
DNA 2: B1 DNA 2 with G64C
RNA: B1 RNA
Regarding B2, the binding signal is -8.88 lnKA with dAsCas12a S542R, -5.71 lnKA with d-enCas12a and -3.48 lnKA in the test with d-enCas12a-Ultra.

B3: GGCT (dsDNA)
DNA 1: B1 DNA 1 with C27G, A28C, A29T
DNA 2: B1 DNA 2 with T62A, T63G, G64C
RNA: B1 RNA
Turning to B3, the binding signal was -8.78 lnKA with dAsCas12a S542R, -5.68 lnKA in the test with d-enCas12a and -2.87 lnKA with d-enCas12a-Ultra.

B4: GCAT (dsDNA)
DNA 1: B1 DNA 1 with A29T
DNA 2: B1 DNA 2 with T62A
RNA: B1 RNA
In the case of B4, the binding signal is -8.69 lnKA with dAsCas12a S542R, -5.86 lnKA in the test with d-enCas12a and -3.45 lnKA with d-enCas12a-Ultra.

B5: GGGC (dsDNA)
DNA 1: B1 DNA 1 with C27G, A28G, A29C
DNA 2: B1 DNA 2 with T62G, T63C, G64C
RNA: B1 RNA
As for B5, the binding signal with dAsCas12a S542R is -8.77 lnKA; with d-enCas12a, -5.93 lnKA; in the test with d-enCas12a-Ultra, -3.41 lnKA.

B6: GCCT (dsDNA)
DNA 1: B1 DNA 1 with A28C, A29T
DNA 2: B1 DNA 2 with T62A, T63G
RNA: B1 RNA
B6: the figures for the binding signal with dAsCas12a S542R, with d-enCas12a and in the test with d-enCas12a-Ultra were -7.86 lnKA, -5.97 lnKA and -2.67 lnKA, respectively.

B7: GGAT (dsDNA)
DNA 1: B1 DNA 1 with C27G, A29T
DNA 2: B1 DNA 2 with T62A, G64C
RNA: B1 RNA
Turning to B7, the binding signal in the test with dAsCas12a S542R is -8.54 lnKA; in the test with d-enCas12a it was -5.99 lnKA; in the test with d-enCas12a-Ultra, -3.45 lnKA.

B8: GCAG (dsDNA)
DNA 1: B1 DNA 1 with A29G
DNA 2: B1 DNA 2 with T62C
RNA: B1 RNA
Regarding B8, the binding signal is -8.35 lnKA with dAsCas12a S542R, -6.02 lnKA with d-enCas12a and -3.32 lnKA with d-enCas12a-Ultra.

B9: GCCC (dsDNA)
DNA 1: B1 DNA 1 with A28C, A29C
DNA 2: B1 DNA 2 with T62G, T63G
RNA: B1 RNA
Consider B9, for which the binding signal in the test with dAsCas12a S542R was -5 lnKA; with d-enCas12a it was -2.96 lnKA; with d-enCas12a-Ultra it was -0.56 lnKA.

B10: GGAG (dsDNA)
DNA 1: B1 DNA 1 with C27G, A29G
DNA 2: B1 DNA 2 with T62C, G64C
RNA: B1 RNA
Regarding B10, the binding signal with dAsCas12a S542R is -8.39 lnKA; with d-enCas12a it was -5.85 lnKA; with d-enCas12a-Ultra it was -3.43 lnKA.

B11: GCAC (dsDNA)
DNA 1: B1 DNA 1 with A29C
DNA 2: B1 DNA 2 with T62G
RNA: B1 RNA
B11: the binding signal was -8.62 lnKA in the test with dAsCas12a S542R, -5.82 lnKA with d-enCas12a and -3.32 lnKA with d-enCas12a-Ultra.

B12: GCGT (dsDNA)
DNA 1: B1 DNA 1 with A28G, A29T
DNA 2: B1 DNA 2 with T62A, T63C
RNA: B1 RNA
As to B12, the binding signal with dAsCas12a S542R was -8.52 lnKA; with d-enCas12a it was -5.91 lnKA; with d-enCas12a-Ultra, -3.51 lnKA.

B13: GGCC (dsDNA)
DNA 1: B1 DNA 1 with C27G, A28C, A29C
DNA 2: B1 DNA 2 with T62G, T63G, G64C
RNA: B1 RNA
Regarding B13, the binding signal was -8.47 lnKA in the test with dAsCas12a S542R, -3.7 lnKA with d-enCas12a and -0.996 lnKA in the test with d-enCas12a-Ultra.

B14: GGGT (dsDNA)
DNA 1: B1 DNA 1 with C27G, A28G, A29T
DNA 2: B1 DNA 2 with T62A, T63C, G64C
RNA: B1 RNA
B14: the binding signal was -8.85 lnKA in the test with dAsCas12a S542R, -5.77 lnKA with d-enCas12a and -3.46 lnKA with d-enCas12a-Ultra.

B15: GGCA (dsDNA)
DNA 1: B1 DNA 1 with C27G, A28C
DNA 2: B1 DNA 2 with T63G, G64C
RNA: B1 RNA
Turning to B15, the binding signal was -8.26 lnKA with dAsCas12a S542R, -4.74 lnKA with d-enCas12a and -1.64 lnKA with d-enCas12a-Ultra.

B16: GCCG (dsDNA)
DNA 1: B1 DNA 1 with A28C, A29G
DNA 2: B1 DNA 2 with T62C, T63G
RNA: B1 RNA
B16: the binding signal was -6.59 lnKA with dAsCas12a S542R, -5.48 lnKA with d-enCas12a and -1.86 lnKA with d-enCas12a-Ultra.

B17: GGAC (dsDNA)
DNA 1: B1 DNA 1 with C27G, A29C
DNA 2: B1 DNA 2 with T62G, G64C
RNA: B1 RNA
In the case of B17, the binding signal was -8.47 lnKA in the test with dAsCas12a S542R, -5.75 lnKA in the test with d-enCas12a and -3.35 lnKA in the test with d-enCas12a-Ultra.

Source of the values: PMC8222333, “AsCas12a ultra nuclease facilitates the rapid generation of therapeutic cell medicines”.
